# Out of some 38,000 compounds screened, about 1,200 (3.2%) showed an effect of 50% or more. The median lay at about -58%. For the sample, strong results were picked, then their nearest neighbours and some compounds at random.
# Tested on: Plasmodium falciparum
# Assay: Calibr Malaria Delayed Death Assay SOP
# Type: functional, organism-based
# Set-up: scale not given: in the data most compounds retested in dose-response had high values
# Conditions: concentration 4.99e-06 (unit not given; other assays of the set use mol/L)
row,SMILES,Percent Effect [%]
1,O=C(C1CCCO1)N1CCC2(CC1)COCCN2CC1CC1 (configuration not stated),-162.7
2,Cc1nc2ccnn2c(C)c1CCC(=O)N1CCN(CCO)CC1,-40.17
3,CC(C)c1nc(C2CCCN2C(=O)CCn2cncn2)no1 (configuration not stated),-126.6
4,Cn1ccnc1CN1CCCN(C(=O)c2ccc3c(c2)OCO3)CC1,-109.5
5,O=C(c1cncc(NCC2COc3ccccc3C2)n1)N1CCCC1 (configuration not stated),-147.2
6,I.c1ccc(OCCNC2=NCCCN2)cc1,17.05
7,Clc1ccc(N2CCC(C3CCN(Cc4cccnc4)CC3)C2)nc1 (configuration not stated),9.118
8,OC1=C2C(=Nc3n[nH]c(O)c3C2c2ccccc2Cl)CCC1 (configuration not stated),-169.8
9,O=C1CCN(C(=O)CCc2ccc(Cl)cc2Cl)CCN1,-159.9
10,CNS(=O)(=O)CCCN1CCCCCC1c1ccc(C)o1 (configuration not stated),7.133
11,CC(C)n1cc(N2CC(C(=O)N3CCc4ccccc4C3)CC2=O)cn1 (configuration not stated),-62.91
12,CN(C)c1ccc(CNC2=NCCCN2)cc1.I,-57.09
13,CC(=O)Nc1cccc(-c2ccccc2CCN)c1,-111.2
14,Cc1ccn(CCC(=O)NCc2ccc(C)o2)n1,-117.2
15,N#Cc1c(Cl)nsc1NCCCN1C(=O)COc2ccccc21,55.67
16,Cc1cccc(N2CCOCC3(C2)CN(c2ccoc2)C(=O)CO3)n1.O=C(O)C(F)(F)F (configuration not stated),65.62
17,OCc1ccccc1CNCC1CNc2ccnn2C1 (configuration not stated),-1.893
18,CC[C@H](C)[C@@H](CO)NC(C)Cc1ccccc1F (some centres not stated),48.98
19,NCC1Cc2cc(-c3nccc(N4CCC(O)CC4)n3)cc(F)c2O1 (configuration not stated),83
20,CC(NCc1cnc(C2CCC2)s1)c1ccccc1-n1cccn1 (configuration not stated),-47.47
21,CCOC(=O)COc1nc(CC(C)C)c2c(c1C#N)CCC2,-73.52
22,O=C(O)C(F)(F)F.O=C(O)C(F)(F)F.c1cncc(-c2ccc3c(c2)CCC32CCN(Cc3nccs3)CC2)c1,47.52
23,CCN1C(=O)CCCC12CCCN(C(=O)c1conc1C)C2 (configuration not stated),-139.9

row,SMILES,Percent Effect [%]
1,COc1ccc(-c2ccccc2CCN)c(OC)c1,80.76
2,CN(Cc1cccnc1)Cc1cncc2c1CCN(c1ccccn1)C2.Cl.Cl.Cl,-32.27
3,COc1ccc(-c2ccccc2CN)c(OC)c1,59.74
4,O=C1CCCN1Cc1ncn2c1CN(C(=O)Cc1ccccc1)CCC2,-76.95
5,Cc1ccc(S(=O)(=O)N2CCN(C)C3(CCC(=O)N(C)CC3)C2)s1 (configuration not stated),-170.6
6,CN(C)CCN1CCO[C@@H]2CCN(C(=O)c3cccn3C)CC[C@H]21,-62.97
7,Cc1cccc(C2CCCCCN2Cc2cn(C)nc2C)c1 (configuration not stated),32.86
8,O=C(Cc1ccsc1)N1Cc2nc(CN3CCCCC3)oc2C1.O=C(O)C(F)(F)F,-52.68
9,O=C(c1cccnc1SC/C=C/c1ccccc1)N1CC[C@H](O)C1,-73.62
10,Cc1ncnc(N2CCCN(c3nc4ccccc4s3)CC2)c1C,-444.8
11,Cc1cc(C)nc(N2CCCC(c3nccn3CCCN(C)C)C2)c1 (configuration not stated),50.47
12,Nc1nnc(SCc2cc(=O)n3c4c(sc3n2)CCCC4)[nH]1,-122.1
13,CN1CCN(Cc2ccc(Cl)cc2)CC1C(=O)O (configuration not stated),-101.8
14,CN(Cc1ccc(-n2cccn2)cc1)c1nc(N)nc2c1CCNCC2,57.31
15,CC(N)Cc1ccccc1Sc1ccccc1.O=C(O)/C=C\C(=O)O (configuration not stated),77.8
16,COc1ccc(-c2ncccc2C(=O)N2C[C@H]3CC[C@@H]2C3)cn1,-112.3
17,CCCS(=O)(=O)N1CCC2(CN(c3ccccc3)C(=O)CN2C)C1.O=C(O)C(F)(F)F (configuration not stated),-40.82
18,COc1ccc(CN(Cc2cncn2C)CC2CCCO2)cc1.O=C(O)CC(O)(CC(=O)O)C(=O)O (configuration not stated),-5.826
19,CCn1ncc2c1C(COC)CN(Cc1nccs1)C2 (configuration not stated),-17.13
20,CNS(=O)(=O)CCCN1CCCC1c1cc(C)on1 (configuration not stated),-107.9
21,CC(C)c1nccc(-c2nccn2CCS(C)(=O)=O)n1,-2.25
22,O=C(O)C(F)(F)F.OCCN1CCC2(CCc3cc(-c4ccoc4)ccc32)CC1,60
23,COCCNc1nc2c(c(NCc3ccncc3)n1)CCNCC2,12.96

row,SMILES,Percent Effect [%]
1,CCOCc1nc2c(c(N(C)Cc3snnc3C)n1)CCNCC2,-53.15
2,CCc1ccc2nc(-c3cnn(C)c3)cc(C(=O)N3CCOCC3)c2c1,-101.2
3,Cc1cc(C)c2cc(CNC3CCCCC3)c3nn(C)c(=O)n3c2c1,78.75
4,COc1ccc(-c2c(C)nn3c(=N)c(C#N)n[nH]c23)cc1OC,87.26
5,CN(C)S(=O)(=O)c1ccc2c(c1)N(Cc1ccccn1)CCC2,-104.8
6,CCSc1ncc(-c2cc(C3CC3)nc(N)c2C#N)cn1,1.431
7,Cn1c(CC(=O)O)c(Sc2ccccc2)c2ccccc21,-130
8,COc1ccc2c(ccn2CCC(=O)N[C@H](C(=O)O)C(C)C)c1,-46.34
9,CC(C)(CNC(=O)C1(c2cccc(Br)c2)CCOCC1)C(=O)O,-116.6
10,COCCN1CCN(CCCS(C)(=O)=O)CC1C (configuration not stated),-45.99
11,CCNC(=O)[C@@H]1C[C@@H](NC(=O)c2cnc[nH]c2=O)CN1Cc1ccsc1,-128.1
12,CCS(=O)(=O)NCc1cccnc1N1CCCC(O)C1 (configuration not stated),-44.06
13,O=C(NCCN1CCCCC1)c1nc2ccccc2c(=O)[nH]1,-48.08
14,Cc1cc(C(C)(O)CNC(=O)CCn2ccnc2C(C)C)c(C)o1 (configuration not stated),-18.43
15,COCCN1CCC(CNC(=O)CCc2cc(F)ccc2F)C1 (configuration not stated),-6.086
16,CC1CCCCN1C(=O)COCc1nc(-c2ccncc2)no1 (configuration not stated),-64.65
17,CN(C)CCn1ccnc1C1CCCN(c2cc(N)ncn2)C1 (configuration not stated),-56.5
18,CCCn1c(C)c(CC(=O)NCC(N)=O)c2c1CC(C)(C)CC2=O,-28.28
19,N#Cc1nc(COc2ccc3c(c2)OCO3)oc1NC1CC1,-68.74
20,Cc1cccc(N2CCOCC3(C2)CN(c2ccccc2)C(=O)CO3)n1.O=C(O)C(F)(F)F (configuration not stated),-64.15
21,CC(C)OC(=O)N1CCC(c2nnc(Cn3ccnc3)n2C)CC1,-243.5
22,CCCOc1cc(C)ccc1NC(=O)NCCNC(=O)C(C)C,-67.23
23,Cc1nc(-c2ccco2)ccc1C(=O)NCCC(=O)N1CCCCC1,-60.18

row,SMILES,Percent Effect [%]
1,CSCC(=O)N(C)Cc1ccccc1,-13.25
2,Cc1cc2n(n1)CC(CNC1CCN(CCc3ccccc3)CC1)CN2 (configuration not stated),67.68
3,COc1ccc(-c2ccnc(N)c2)c(OC)c1,-94.95
4,Cc1cc2n(n1)CC(CNC1CCN(Cc3ccccn3)CC1)CN2 (configuration not stated),-56.82
5,Cc1ccc2nc(CN(C)Cc3[nH]nc4c3CCC4)[nH]c2c1C,36.38
6,Cc1csc(CNC(=O)NCC(C)Cn2nc(C)cc2C)n1 (configuration not stated),-114.8
7,NCC1Cc2cccc(-c3nccc(N4CCC(O)CC4)n3)c2O1 (configuration not stated),16.4
8,O=C(O)C(F)(F)F.O=C(c1ccc(O)cc1)N1C[C@@H]2OCCN(c3ncccn3)[C@@H]2C1,6.308
9,CC(Cn1cccn1)NCc1csc(Cc2ccccc2)n1 (configuration not stated),5.726
10,COc1cccc(CN2CCCCCC2c2cccc(F)c2)c1O (configuration not stated),55.91
11,COCCN1CCN(CCCS(=O)(=O)c2ccccc2)CC1C (configuration not stated),-125.8
12,COCCNc1nc(C2CCCC2)nc2c1CCNCC2,52.24
13,O=S(=O)(NC[C@H]1C[C@@H]2CCN1C[C@@H]2CN1CCOCC1)c1ccccc1,-72.09
14,COc1ccc(-c2nnc(CNCCn3cc(C)cn3)o2)cc1,-61.63
15,O=C(O)C(F)(F)F.c1cncc(-c2ccc3c(c2)C2(CC3)CCN(c3nncs3)CC2)c1,21.42
16,COc1cc(C)sc1C(=O)NCCC(=O)N(C)c1ccccc1,32.05
17,c1ccc2sc(N3CCN(c4ncnc5c4CCC5)CC3)nc2c1,-56.68
18,CNS(=O)(=O)CC(=O)NC(C)Cc1ccccc1Br (configuration not stated),-190.6
19,CCOCc1ccc(CNC2=NCCCN2)cc1.I,55.49
20,CC(=O)N(C)c1nc(Cn2nnnc2C(C)C)cs1,-150.3
21,O=C(C1CCC1)N1CCC(C2CCN(Cc3ccc(Cl)cc3)C2)CC1 (configuration not stated),64.14
22,COCC1COCCC12CCN(S(=O)(=O)c1ccc(C)cc1)CC2 (configuration not stated),-77.98
23,O=S(=O)(c1ccccc1Cl)N1CCC2(CC1)OCCS2,-115.5

row,SMILES,Percent Effect [%]
1,Cc1ncncc1C(=O)N1CCCC(c2[nH]ncc2S(C)(=O)=O)C1 (configuration not stated),-131.2
2,Cc1ccccc1CN1CCC(NCC2CNc3ccnn3C2)CC1 (configuration not stated),66.35
3,CN(Cc1cc2n(n1)CCNC2)Cc1n[nH]c2c1CCCCC2,-6.476
4,CCc1ncc2c(n1)CN(CC(=O)Nc1ccncc1)CC2,-164.3
5,Cc1cccc(N2CCOCC3(C2)CN(c2cnn(C)c2)C(=O)CO3)n1.O=C(O)C(F)(F)F (configuration not stated),-79.15
6,Cc1cc(F)ccc1S(=O)(=O)N1CCN(C)c2ccncc21,20.68
7,CN(Cc1ccsc1)c1nc(-c2ccccn2)nc2c1CCNCC2,79.12
8,CN(Cc1ccccc1-n1cccn1)c1nc(N)nc2c1CCNCC2,-16.16
9,Cc1cc(S(=O)(=O)N2C[C@H](C3CC3)[C@@H](N)C2)c(C)s1,85.63
10,CN(C)CCn1ccnc1C1CCCN(c2ncc(Cl)cc2F)C1 (configuration not stated),35.69
11,O=C(O)C(F)(F)F.O=S(=O)(C1CC1)N1C[C@H]2CCC[C@@]2(COCc2ccccn2)C1,2.137
12,CN(C)CC(=O)N1CCc2ncnc(-c3cncnc3)c2CC1.O=C(O)C(F)(F)F,-41.61
13,O=C(Nc1nncs1)N1CCC(c2ccc(O)cc2)CC1,-154
14,Cc1nc[nH]c1CN(Cc1ccccc1)Cc1nccs1,74.62
15,COCC(=O)N1CCO[C@]2(CCC[C@H]2COC)C1,-73.03
16,O=C(O)C(F)(F)F.O=C1[C@H]2CN(S(=O)(=O)C3CC3)C[C@H]2CN1Cc1cccnc1,-0.2941
17,COc1c(CNCc2ccccc2Cn2cccn2)c(C)nn1C,54.96
18,COc1cc(N2C[C@@H]3COC[C@]3(COCc3ccccn3)C2)ncn1.O=C(O)C(F)(F)F.O=C(O)C(F)(F)F,-135.9
19,Cc1nn(C)c(C)c1CC(=O)N1CCCC1Cn1cccn1 (configuration not stated),-102.7
20,CN(Cc1ncc[nH]1)c1nc(-c2ccccn2)nc2c1CCNCC2,54.09
